Screening data from PubChem BioAssay.
tim23-1 inh = tim23-1 yeast growth inhibition; inhibition, % at 20 µM; 330,000 tested, 1.3% active; S. cerevisiae tim23-1 growth, BacTiter-Glo luminescence, 24 h; AID 463212;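 active = growth inhibition of the mutant yeast at or above 50%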;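 also: temperature-sensitive mutant grown at 25 °C; plate controls were DMSO-treated mutant yeast for no effect and medium wells lacking yeast for full effect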
PfHsp90 set2 = inhibits growth of yeast expressing Plasmodium falciparum Hsp90; 310,000 tested, 0.32% active; inhibition, % at 9.4 µM; AID 504621; S. cerevisiae expressing PfHsp90, BacTiter-Glo ATP, 48 h; yeast lacking PDR1 and PDR3 efflux regulators;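 active = every replicate shows inhibition above about 80%, whatever the replicate mean, limit read from the data; inconclusive = mean inhibition reaches the set limit but some replicate falls short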;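 also: 0% = DMSO neutral controls and 100% = 20 µM radicicol positive controls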
TIM10 inh = TIM10 yeast growth inhibition. inhibition, % at 10 µM. 330,000 tested, 1.4% active. S. cerevisiae TIM10 strain growth, BacTiter-Glo luminescence, 24 h. AID 463195;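 active = inhibition of 40% or more at the single tested concentration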;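 also: wild-type TIM10 isogenic control strain grown at permissive 25 °C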
tim10-1 inh = growth inhibitors of tim10-1 mutant yeast; S. cerevisiae tim10-1 ts strain growth, BacTiter-Glo, 24 h; inhibition, % at 20 µM; 330,000 tested, 2.2% active; AID 463190;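 active = inhibition of at least 40%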;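 also: mutant grown at 25 °C; 0% = DMSO wells with yeast and 100% = wells holding no yeast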
SKKanGAS inh = inhibitors of SKKanGAS S. pyogenes growth in kanamycin (SK-promoter or general growth effect) | BacTiter-Glo, 6 h | inhibition, % at 7.5 µM | 300,000 tested, 1.3% active | AID 1662;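 active = mean replicate score, as percent of positive control median, at least 50; inconclusive = mean below 50 but one replicate at or above 50; inactive = mean and every replicate below 50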;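 also: strain carries kanamycin resistance gene driven by streptokinase promoter and grows in 40 µg/ml kanamycin; loss of luminescence reflects streptokinase promoter inhibition or plain growth inhibition; 0% = median of DMSO wells and 100% = positive control at its reference dose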
NALP3 yeast inh = blocks the NALP3 inflammasome reconstituted in yeast; Yeast reconstituted NLRP3/ASC/caspase-1, beta-gal luminescence, 24 h; inhibition, % at 10 µM; 330,000 tested, 0.39% active; AID 2825;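 active = inhibition of 50% or more; inactive = inhibition below 50%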;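 also: plate controls were induced DMSO wells for no effect and uninduced yeast grown without galactose for full effect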
tim10-1 conf = tim10-1 yeast growth inhibition, confirmed | AID 463213 | inhibition, % at 20 µM | S. cerevisiae tim10-1 ts strain growth, BacTiter-Glo, 24 h | shares compounds with tim10-1 inh | 7,400 tested, 56% active;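 active = inhibition of yeast growth at or above a set limit in either of two repeat tests at 20 µM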;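 also: tim10-1 mutant grown at permissive 25 °C to find synthetic lethal compounds; 0% = DMSO yeast wells and 100% = medium wells without yeast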
TIM10 conf = confirmation of TIM10 yeast growth inhibitors | inhibition, % at 10 µM | 4,600 tested, 63% active | shares compounds with TIM10 inh | S. cerevisiae tim10 strain growth, BacTiter-Glo luminescence, 24 h;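 active = inhibition of yeast growth at or above a set limit in either of two replicates at 10 µM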;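 also: this counterscreen used the strain with wild-type TIM10; 0% = yeast with DMSO and 100% = medium wells lacking yeast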
tim23-1 confirm = tim23-1 yeast growth inhibition, confirmed; shares compounds with tim23-1 inh; S. cerevisiae tim23-1 growth, BacTiter-Glo luminescence, 24 h; inhibition, % at 20 µM; 4,400 tested, 83% active; AID 463218;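 active = inhibition above about 39% in either of two replicate wells at 20 µM, limit read from the data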;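 also: temperature-sensitive tim23-1 mutant grown at 25 °C; 0% = DMSO wells with yeast and 100% = medium wells without yeast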
The depositor's hits bear a star; ? = inconclusive; / = no result given. In the library only some 4.6% were active in any assay of this set; here they are far more common.

SMILES	tim23-1 inh	PfHsp90 set2	TIM10 inh	tim10-1 inh	SKKanGAS inh	NALP3 yeast inh	tim10-1 conf	TIM10 conf	tim23-1 confirm
O=C(Nc1nc2ccccc2s1)C1CC(=O)N(c2ccc(Br)cc2)C1 (configuration not stated)	72.7*	-31.4	45.9*	49.3*	21.7	14.9	37.1*	36.3*	74.3*
COc1cc(/C=C(/C#N)C(=O)NCc2ccccc2)cc(OC)c1OC	62.6*	-27.0	34.0	55.0*	-6.5	14.6	49.1*	/	60.5*
CCOC(=O)CC(NC(=O)C1c2ccccc2Oc2ccccc21)c1ccccc1Cl (configuration not stated)	6.3	1.3	9.4	5.2	-2.3	7.5	/	/	/
CC(C)CCC(CC(C)O)c1n[nH]c(=S)n1-c1ccccc1 (configuration not stated)	3.8	18.5	11.2	20.4	-6.6	10.2	/	/	/
Cc1cc(N2CCN(C)CC2)ccc1NC(=O)c1cccc(S(=O)(=O)N2CCc3ccccc3C2)c1	5.9	21.8	-1.0	14.2	6.5	7.8	/	/	/
COc1ccc(-c2cc(=O)oc3c(C)c(O)ccc23)cc1	15.5	-29.1	11.2	19.1	5.7	-4.6	/	/	/
COc1ccccc1-c1nnc(NC(=O)c2ccc(S(=O)(=O)N(C)C)cc2)o1	-0.4	-6.3	4.6	13.1	30.6	3.3	/	/	/
CC1CCCCN1c1nc(-c2ccncc2)nc2ccccc12 (configuration not stated)	53.1*	8.0	52.8*	47.0*	11.2	1.0	43.5*	41.1*	52.8*
CCOc1ccc(NC(=O)CNC(=O)c2nn(-c3ccc(OC)cc3)c(=O)c3ccccc23)cc1	-13.1	7.3	-4.3	-13.6	7.6	5.6	/	/	/
Cc1ccc(NS(=O)(=O)c2ccc(-c3cnc(C4CC4)o3)cc2)c(C)c1	51.5*	-3.1	0.5	53.1*	3.2	0.6	17.1	/	37.8
N#C/C(=C\c1ccncc1)c1nc2ccccc2o1	71.6*	/	41.5*	56.0*	5.2	5.4	43.3*	33.5*	60.9*
COC(=O)[C@H](CCSC)NC(=O)Cn1cc(C)c(=O)[nH]c1=O	/	-18.7	/	/	/	/	/	/	/
Cn1cnc2c1c(=O)n(Cc1ccc(Cl)cc1Cl)c(=O)n2C	24.2	-21.3	-9.2	-6.9	10.2	21.4	/	/	/
CCCN(CCC)C(=O)c1cc([N+](=O)[O-])cc2c1-c1ccc([N+](=O)[O-])cc1C2=C(C#N)C#N	74.2*	/	10.9	66.7*	7.9	7.5	67.2*	/	74.8*
Fc1ccc(C2Nc3cccc4cccc(c34)N2)cc1	56.7*	20.6	31.5	44.6*	12.6	-2.7	29.9	/	50.9*
CC(C)N1C2OC(C3OC4C(O3)N(C(C)C)S(=O)(=O)N4C(C)C)OC2N(C(C)C)S1(=O)=O (configuration not stated)	54.8*	/	89.4*	60.4*	-10.7	1.3	71.2*	87.7*	29.0
COc1cc(C(=O)N/N=C/c2cccc(Oc3ccccc3)c2)ccc1O	34.3	5.1	17.0	27.1	22.9	13.0	/	/	/
O=C(Nc1ccc(Oc2ccc(Cl)cc2)c(Cl)c1)c1cc(I)cc(I)c1O	58.8*	-6.2	31.0	54.3*	103.0*	16.0	52.5*	/	59.5*
O=C(Cc1cccs1)N1CCN(S(=O)(=O)c2cc(Cl)ccc2Cl)CC1	18.3	/	13.6	4.4	-3.3	27.6	/	/	/
CN(C)C(=O)c1ccc2c(c1[N+](=O)[O-])C(=O)c1ccccc1C2=O	60.8*	-31.1	69.0*	71.4*	19.1	36.4	61.2*	62.8*	58.2*
NC(=S)N/N=C/c1coc2ccc(Cl)cc2c1=O	81.7*	-178.6	22.1	54.5*	1.5	15.5	16.5	/	80.2*
O=C(NCC1CCCO1)c1ccccc1NS(=O)(=O)c1ccc(F)cc1 (configuration not stated)	16.0	-3.2	-0.3	22.8	/	2.4	/	/	/
CS/C(=N\S(=O)(=O)c1cccs1)Nc1ccc(F)c(Cl)c1	32.6	2.8	1.2	21.5	8.8	-13.3	/	/	/
O=S(=O)(c1ccc2c(c1)OCCO2)N1CCN(Cc2ccc3c(c2)OCO3)CC1	60.2*	/	50.1*	46.5*	7.1	9.4	45.5*	51.1*	63.0*
Cn1c(NCCO)nc2c(c1=O)C1(CCCCC1)Cc1ccccc1-2	58.8*	-6.5	31.3	59.5*	-8.7	10.5	37.1*	/	62.9*
SMILES	tim23-1 inh	PfHsp90 set2	TIM10 inh	tim10-1 inh	SKKanGAS inh	NALP3 yeast inh	tim10-1 conf	TIM10 conf	tim23-1 confirm
COc1cc2c(cc1NC(=S)Nc1cccc3ccccc13)oc1ccccc12	13.3	-11.5	6.5	14.8	11.6	15.1	/	/	/
O=C1c2ccccc2C(=O)C2OC12 (configuration not stated)	79.3*	/	33.6	59.3*	20.9	-25.3	37.5*	/	73.7*
N#C/C(=C\c1cccnc1)C(=O)Nc1ccc(Cl)cc1	75.7*	24.7	60.7*	60.8*	2.4	14.1	25.9	37.9*	66.0*
NNc1ccc(Cl)nn1	6.1	13.2	-15.7	-9.5	5.5	1.5	/	/	/
CSc1nnc2n(C)c3c(c(=O)n12)C1(CCCC1)Cc1ccccc1-3	62.4*	8.8	40.5*	45.4*	21.2	-36.8	30.4	34.6*	49.8*
Nn1c(COc2ccc(Cl)cc2)nc2ccccc2c1=O	8.0	-14.6	-23.3	-12.4	1.0	20.3	/	/	/
Oc1c(C(c2cccs2)N2CCN(c3ccccc3)CC2)ccc2cccnc12 (configuration not stated)	58.8*	/	1.2	55.7*	/	14.5	40.2*	/	77.8*
COc1cccc(/C=C2\SC(=S)N(CCCC(=O)N3CCCC3)C2=O)c1	57.9*	0.6	33.0	41.9*	4.4	23.2	23.4	/	51.4*
CC(=O)c1ccc(NC(=O)[C@@H]2CCCN2C(=O)OC(C)(C)C)cc1	18.0	-47.0	10.3	0.0	1.2	10.8	/	/	/
C=CCNC(=O)/C(C#N)=C/c1c(C)nn(-c2ccc(Cl)cc2)c1Cl	56.0*	66.4	57.5*	62.7*	3.0	16.4	59.1*	63.4*	65.8*
CCN1/C(=C/c2ccc3cc(C)ccc3[n+]2CC)Sc2ccc3sccc3c21	60.4*	100.5*	67.5*	46.3*	114.8*	39.4	44.9*	73.5*	68.6*
O=C(/C(N=Nc1cccc([N+](=O)[O-])c1)=C(/O)c1ccc(Br)cc1)C(F)(F)F	61.8*	/	27.2	61.7*	83.7*	48.2	61.5*	/	73.1*
Cc1ccc(CNC(=O)COC(=O)c2ccc(S(=O)(=O)NCc3ccco3)cc2)cc1	-6.5	4.6	-7.8	-10.0	/	18.4	/	/	/
